Measurements published in PubChem BioAssay (NCI).
Compounds without any hit were thinned out: in the full panel of roughly 83,000, 20% have a hit.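 Method: cells in 96-well plates; compound added at one concentration; 48 h incubation; percent growth measured; values under 10 scored active.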 Unmarked numbers belong to inactive results. Active and inactive are the calls of the source.

system: HCT-116 colon; experiment: NCI-60 one-dose screen, 48 h (100 = growth as untreated, 0 = no growth, -100 = all killed); conditions: 10 µM unless noted
Experimental: Growth inhibition of the HCT-116 human tumor cell line is measured as a screen for anti-cancer activity. Cells are grown in 96 well plates and exposed to the test compound for 48 hours. Compounds are tested at a single concentration, which is 10^-5 M for most compounds. The reported endpoint is percent growth (GI% or GIPRCNT), where numbers from 0 - 100% represent growth inhibition, and numbers from -100% - 0 represent cell death. For example, a value of 40 represents 60% growth inhibition. A value of 0 means no net growth occurred over the course of the experiment. A value of -40 indicates 40% of cells at the beginning of the experiment died by the end of the experiment. A value of -100 means all cells are dead at the end of the experiment.
NCI-60 Human Tumor Cell Lines Screen was performed using the standard one-dose NCI protocol, which is described in more detail at https://dtp.cancer.gov/discovery_development/nci-60/default.htm.
Compounds with GIPRCNT values below 10 were considered active. Activity score was based on GIPRCNT using the following formula: […]
Score is 0 for GIPRCNT values of 100 or above, 50 for GIPRCNT values of 0, and 100 for GIPRCNT values of -100.

| SMILES | growth |
| --- | --- |
| O=C([C@@H](COCc1ccccc1)N1C(=O)[C@@H](N2C(=O)OC[C@@H]2c2ccccc2)[C@H]1/C=C/c1ccccc1)N1CCC(CCN2CCCCC2)CC1 | 83.1% |
| COc1ccc2c(c1)C(=O)/C(=C/c1cccc(OCC(=O)Nc3nc4c(s3)CCCC4)c1)O2 | -25.7% (active) |
| Nc1c(C(=O)Nc2ccccc2)sc2nc3c(cc12)CN(CCc1ccccc1)CC3 | 98.3% |
| O=C1/C(=C/c2ccccc2)CN(CCC(=O)N2C/C(=C\c3ccccc3)C(=O)/C(=C/c3ccccc3)C2)C/C1=C\c1ccccc1 | -60.6% (active) |
| COc1ccc(CN2C(=O)/C(=C\c3cc(OC)c(OC)c(OC)c3)c3cc(OC)ccc32)cc1 | -79.6% (active) |
| O=C(O)c1cccnc1Br | 98.1% |
| Oc1c(Cl)cc(Cl)cc1CNc1nccnn1 | 98.1% |
| COc1ncc(-c2ccc3ncnc(Nc4cccc(Cl)c4)c3c2)cc1NS(C)(=O)=O | 47% |
| CCN(C(=O)CN1CCN(c2cc3c(cc2F)c(=O)c(C(=O)O)cn3CC)CC1)c1nc(-c2ccccc2)cs1 | 14% |
| Cc1cc(-c2nc3ccccc3s2)ccc1NC(=O)COc1ccc(Cl)cc1 | 76.7% |
| O=C(/C=C/c1cc2ccccc2[nH]c1=O)/C=C/c1cc2ccccc2[nH]c1=O | -71.1% (active) |
| NC(CC(=O)O)C(=O)OCc1ccccc1 (stereo not given) | 96.9% |
| CC[n+]1ccc2c(c1)C(=O)c1nccc3c1c-2nc1ccccc13 | -27.8% (active) |
| COc1ccc(-c2csc(NC(=O)CN3CCN(c4cc5c(cc4F)c(=O)c(C(=O)O)cn5C4CC4)CC3)n2)cc1 | 9.62% (active) |
| CCCCCN(CCCCC)CCC[C@@H](C)[C@H]1CC[C@H]2[C@@H]3[C@H](OCCCN)C[C@@H]4C[C@H](OCCCN)CC[C@]4(C)[C@H]3C[C@H](OCCCN)[C@]12C | 22.7% |
| COc1cc(NCCCCN=C(N)NC(N)=NC(C)C)c2ncccc2c1 | 1.56% (active) |
| CN1CCN(Cc2ccc(NC(=O)c3cncc(C#Cc4c(N)ncc5ccc(C#N)cc45)c3)cc2C(F)(F)F)CC1 | -22% (active) |
| CC[C@H](CO)Nc1nc(NCc2ccccc2)n2ncc(C(C)C)c2n1 | 13.7% |
| COc1ccc(-n2cc(-c3ccccc3)c3c(SCC(=O)N/N=C/c4ccc([N+](=O)[O-])cc4)ncnc32)cc1 | 105% |
| COc1ccc(C(=O)COc2ccc(/C=C3\Oc4ccc(Cl)cc4C3=O)cc2)cc1 | 23.6% |

| SMILES | growth |
| --- | --- |
| COc1ccc(CNc2nccnn2)cc1 | 101% |
| C=C1CC2(OC1=O)C(=O)N(CCCCCCCCCCCCN1C(=O)C3(CC(=C)C(=O)O3)c3ccccc31)c1ccccc12 (stereo not given) | 61.3% |
| Cc1ccc2c(c1)C(=O)/C(=C/c1ccc(OCC(=O)c3ccccc3)cc1)O2 | 93.4% |
| COc1cnc2c(c1)C(=O)c1c-2n(CCCBr)c(=O)c2cc([N+](=O)[O-])ccc12 | -24.8% (active) |
| CCN(CC)CC(C)(C)C(=O)/C=C/c1ccccc1 | 12.8% |
| CC1=C(NCCN2CCCC2)C(=O)c2c(OCc3ccc(F)c(Cl)c3)cccc2C1=O | 31.6% |
| COc1cc(C#N)cc(OC)c1OCCN(CCOc1c(OC)cc(C#N)cc1OC)S(=O)(=O)c1ccc(C)cc1 | 81.6% |
| Cc1ccc(Nc2nc(N)nc(Nc3ccc4ccccc4c3)n2)cc1 | 21.8% |
| O=C(Nc1cccc2[nH]c(C(F)(F)F)nc12)c1ccc(Br)cc1F | 22.7% |
| COc1cccc(-c2cn3c(ccc4ccccc43)n2)c1 | 40.6% |
| CCN(CC)c1ccc(/C=C/C2=[N+](C)c3ccccc3C2(C)C)cc1 | 13.1% |
| CCCCN(CCCC)CCC(C)(O)c1cc2ccccc2c2ccccc12 (stereo not given) | 65.6% |
| C[C@@]1(N2C(=O)OC[C@@H]2c2ccccc2)C(=O)N([C@H](CC(=O)N2CCC(N3CCCCC3)CC2)C(=O)NCc2cccc(C(F)(F)F)c2)[C@@H]1/C=C/c1ccccc1 | 44.9% |
| COc1cc(OC)c(/C=C/S(=O)(=O)Cc2cnc(OC)c(N)c2)c(OC)c1 | 3.33% (active) |
| Cn1c2ccccc2c2c3[nH]c(=O)[nH]c(=O)c3c3c4ccccc4n(C)c3c21 | 17.6% |
| COC(=O)[C@@H]1CC[C@]2(C)[C@H](CC[C@@H]3O[C@@]32C)[C@@]1(C)CC(=O)c1ccoc1 | 98.4% |
| CC(=O)O[C@H]1CC[C@]2(C)[C@H]3CC[C@@H]4[C@H]5[C@H](C(C)C)CC[C@]5(C(=O)OCC(CO)(CO)N=C(N)N)CC[C@@]4(C)[C@]3(C)CC[C@H]2C1(C)C | -76.1% (active) |
| Cc1nc2nc(N)nc(N)c2nc1C | 94.3% |
| CNC(=O)c1cc(Oc2ccc3nc(NC(=O)Nc4ccc(CN5CCOCC5)c(C(F)(F)F)c4)sc3c2)ccn1 | 6.2% (active) |
| C[C@@H]1CC[C@@H]2[C@@H]1[C@H](OC(=O)/C=C/c1ccccc1)[C@]1(c3ccccc3)C[C@@H](OC(=O)CO)[C@@]2(C)O1 | 89.5% |
